Assay outcomes deposited in PubChem by National Center for Advancing Translational Sciences (NCATS).
Sampled rows, rich in hits. Any-hit rate of the full collection: about 10%.
BAZ2B block – BAZ2B (human) inhibition | hit rate 4.4% among 360,000 | Potency, µM (top dose mostly 114 µM), inactives show at the highest dose activity change, negative = inhibition, actives largely listed as inhibitors | AlphaScreen BAZ2B-H3K14Ac peptide displacement | Q9UIF8; further: on the % scale 0 is the no-effect control and ±100 the full control effect; nearly all actives have a fitted effect of over 60% in size
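Inhibition is scored as reduced AlphaScreen emission. The BAZ2B/b-H3(5-23)K14Ac complex (50 nM each) in PBS pH 7.4, 0.01% Tween-20 meets compound (up to 110 uM) for 30 min at RT before bead addition.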
G9a inh – inhibitors of human histone lysine methyltransferase G9a; Q96KQ7; G9a H3K9 monomethylation, AlphaScreen, 2 h; Potency, µM (series often up to 102 µM), for the others: at the top dose activity, negative = inhibition, actives largely listed as inhibitors; hit rate 8.8% among 350,000; further: on the % scale 0 is the no-effect control and ±100 the full control effect; nearly all actives have a fitted effect of over 75% in size
Target sequence (Q96KQ7 913-1193 limits assumed): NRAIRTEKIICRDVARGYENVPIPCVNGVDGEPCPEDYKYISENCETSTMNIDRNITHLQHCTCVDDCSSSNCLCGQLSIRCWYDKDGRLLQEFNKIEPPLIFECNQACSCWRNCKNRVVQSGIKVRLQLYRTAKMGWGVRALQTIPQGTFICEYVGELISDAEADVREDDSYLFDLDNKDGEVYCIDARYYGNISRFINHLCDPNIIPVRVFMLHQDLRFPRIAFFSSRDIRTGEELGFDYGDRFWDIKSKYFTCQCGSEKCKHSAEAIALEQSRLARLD
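Signal arises when biotinylated H3K9 peptide, once monomethylated, bridges streptavidin donor and antibody-captured acceptor beads. Enzyme at 20 nM was preincubated 15 min with test compounds; peptide 500 nM and SAM 20 uM then reacted for 2 h.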
GLS inhibitor – inhibitors of human glutaminase (GLS); O94925; GLS enzymatic activity, qHTS titration; Potency, µM (top dose mostly 45.5 µM), inactives show at the top dose activity change, negative = inhibition, usual class: inhibitors; hit rate 0.21% among 410,000; AID 624170; further: on the % scale 0 is the no-effect control and ±100 the full control effect
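hKGA in 45 mM KH2PO4 pH 8.2, 0.02% Tween-20 with pin-transferred compounds; 1 mM L-glutamine (stock) plus glutamate oxidase/HRP/Amplex Red coupling added. Fluorescence read initially and after 30 min at RT.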
JMJD2A Tudor – JMJD2A Tudor domain (human) inhibition; O75164; AlphaScreen JMJD2A-Tudor / H3K4me3 peptide binding; Potency, µM (doses to about 114 µM), for the others: top-dose activity change, negative = inhibition, actives largely listed as inhibitors; hit rate 4.4% among 390,000; further: on the % scale 0 is the no-effect control and ±100 the full control effect; nearly all actives have a fitted effect of over 50% in size
HP1b binding inh – blocks HP1-beta chromodomain binding to methylated histone tails. AlphaScreen HP1-beta / biotin-H3K9me3 peptide binding. Potency, µM (highest dose often 114 µM), without a hit: at the highest dose activity change, negative = inhibition, most hits filed as inhibitors. hit rate 0.56% among 390,000. AID 540317; further: nearly all actives have a fitted effect of over 70% in size
Target sequence (P83916 whole entry, looked up): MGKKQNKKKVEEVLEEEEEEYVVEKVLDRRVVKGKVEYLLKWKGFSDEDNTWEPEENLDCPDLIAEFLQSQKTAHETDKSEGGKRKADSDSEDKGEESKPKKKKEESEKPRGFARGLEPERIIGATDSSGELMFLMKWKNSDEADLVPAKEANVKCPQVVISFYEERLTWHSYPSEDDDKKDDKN
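AlphaScreen: HP1-beta (50 nM) preformed 30 min with biotin-H3(1-18)K9me3 peptide (50 nM) in PBS pH 7.4, 0.01% Tween-20. Compound added for 30 min at RT, then streptavidin donor/nickel chelate acceptor beads (10 ug/mL) for 30 min.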
Active calls of the source: *; ? = inconclusive; nt = no result given; [ ] = remark or other dose. The call rests on the fitted dose curve; in most records, active means well fitted curve in the direction sought with a large enough effect; inconclusive means small, poorly fitted or top-dose-only effect, or another doubt; inactive means no such curve, though single readings can be large; an effect the other way counts as inactive or inconclusive. Potency means the concentration at half of the fitted maximal effect.

SMILES	BAZ2B block	G9a inh	GLS inhibitor	JMJD2A Tudor	HP1b binding inh
O=C(CSC1=Nc2ccccc2C2=NC(Cc3ccccc3)C(=O)N12)Nc1ccccc1C(F)(F)F (stereo unspecified)	-1%	9%[59 µM]	-13%	-2%	28%
COc1ccc(C2NC(=S)NC(C)=C2C(=O)N2CCOCC2)cc1 (stereo unspecified)	5%	40µM*	-9%	2%	41%
Cc1cc(C)nc(SCC(=O)N/N=C\c2sccc2C)n1	0%	10%	3%	-9%	25%
CCCCN(C)C(=O)c1ccc(Nc2nc(C(N)Cc3ccc(C(F)(F)F)cc3)cs2)nc1 (stereo unspecified)	nt	nt	16%	nt	nt
Cc1ccc(NC2=C(N3CCCCC3)C(=O)c3ccccc3C2=O)cc1	-28%	5.6µM*	29%	14µM*	?
Cc1ccc(S(=O)(=O)NCC(=O)NCC(=O)NCCc2ccc(Cl)cc2)cc1C	nt	nt	4%	nt	nt
CCOc1ccc(C(=O)NCc2nc(-c3ccc(Cl)cc3)no2)cc1OCC	-2%	5%[59 µM]	-13%	5%	29%
CN(CCCn1ccc(NC(=O)OCc2ccccc2)nc1=O)Cc1ccco1	nt	nt	11%	nt	nt
C[N+](C)(C)CCCNC(=O)c1ccc(/C=N/O)nc1	20µM*	?	17%	4µM*	4%
Cc1c(NC(=O)C(C)OC(=O)c2cc(Cl)ccc2O)c(=O)n(-c2ccccc2)n1C (stereo unspecified)	4%	49%	-5%	-1%	25%
Cn1c(=O)c(=O)n(C)c2cc(N3CCCC3)c(NC(=O)c3ccc(C(C)(C)C)cc3)cc21	?	11µM*	-5%	-30%	2%
CCCCOC(=O)Nc1ccc(N2CCCCC2)cc1	?	7.9µM*	28%	28µM*	?
O=C(NCc1ccco1)c1cc2c(s1)CSC2	50µM*	?	-1%	32µM*	50µM*
CCN(CC)S(=O)(=O)c1ccc(C(=O)N2CC(=O)Nc3ccc(F)cc3C2c2ccccc2)cc1 (stereo unspecified)	-10%	-2%[59 µM]	8%	-20%	22%
COc1ccc(C2C(C(C)=O)=C(O)C(=O)N2c2nc3ccccc3s2)cc1OC (stereo unspecified)	-29%	50µM*	13%	?	41%
CC[n+]1c(/C=C2/C=C(C)CC(C)C2)sc2ccccc21 (stereo unspecified)	?	7.9µM*	7%	32µM*	-4%
N=C(N)SCCc1cccc(CCSC(=N)N)c1	nt	3.5µM*	3%	-7%	23%
CC(C)C[C@H](NC(=O)[C@@H]1Cc2ccccc2CN1)C(=O)Nc1ccc(C(C)C)cc1	?	28µM*	-3%	-30%	10%
Cc1cccc2sc(N(CCCN3CCOCC3)C(=O)CS(=O)(=O)c3ccc(F)cc3)nc12	-26%	56µM*	-9%	-26%	15%
CCCn1nc([N+](=O)[O-])c(C(C#N)c2nc3ccccc3s2)c(Cl)c1=O (stereo unspecified)	10µM*	7.1µM*	29%	16µM*	11µM*
NS(=O)(=O)c1ccc(CNC(=S)NC2CC2)cc1	?	28µM*	10%	-7%	-10%
CN(C)C1CCCCC=CC(=O)NC1 (stereo unspecified)	nt	nt	15%	nt	nt
C=C1CCC[C@]2(C)C[C@H]3OC(=O)C(CNCCN(C)C)[C@H]3CC12 (stereo partly specified)	-7%	0%[12.7 µM]	9%	-17%	28%
COc1ccc(C(=O)CCN2CCC(C)CC2)cc1	-2%	16µM*	3%	2%	48%
Cc1ccc(-n2c(=O)c3c4c(sc3n(CC(=O)c3ccc(Cl)cc3)c2=O)CCC4)cc1C	3%	13%[59 µM]	2%	-19%	8%
CC(C)(C)OC(=O)N1CCC(c2c(C(=O)N3CCN(c4ccccn4)CC3)cnn2-c2cccc(F)c2)CC1	3%[57.1 µM]	-23%[59 µM]	-3%	-18%	14%
Cc1cccc(C(=O)NC(=S)Nc2ccccc2C(F)(F)F)c1	-35%	-2%[59 µM]	2%	?	-11%
Cc1ccc(-n2c(=O)c3ccc(C(=O)NCc4ccccc4Cl)cc3n(CC(=O)Nc3cccc(F)c3)c2=O)cc1	nt	-2%[59 µM]	3%	-15%	16%
COc1ccc(N2CCN(c3oc(/C=C/c4ccc(F)cc4)nc3C#N)CC2)cc1	-31%	?	2%	-33%	-3%
